PubChem BioAssay (NCATS)
Records with an inconclusive call do not appear. Activity calls are given as the source filed them. Calls come from the whole dose curve; as a rule, active = well fitted inhibition curve with a large enough effect; inconclusive = small, poorly fitted or top-dose-only effect; inactive = flat fitted curve, though single readings scatter.

Assays:
Test in all cases: qHTS profiling for inhibitors of Plasmodium falciparum proliferation (AID 504749); note: nearly all actives have a fitted effect of over 60% in size
Details in all cases: P. falciparum in erythrocytes, SYBR Green DNA, 72 h; series mostly up to 28.7 µM
CP297 = test system: CP297
Method in brief: (§1)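 Fluorescence of SYBR Green-bound parasite DNA, read at 485/535 nm, served as the growth measure. Infected erythrocytes were cultured with compound 72 h; artemisinin (0.29 uM) and DMSO wells defined the normalization range.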

CP305 = test system: CP305
Method in brief: as §1

CP315 = test system: CP315
Method in brief: as §1

CP325 = test system: CP325
Method in brief: as §1

CP329 = test system: CP329
Method in brief: as §1

CP335 = test system: CP335
Method in brief: as §1

DFO2036 = test system: DFO2036
Method in brief: as §1

DIV14 = test system: DIV14
Method in brief: as §1

DIV17 = test system: DIV17
Method in brief: as §1

DIV30 = test system: DIV30
Method in brief: as §1

Dd2 = test system: Dd2
Method in brief: as §1

ECU = test system: ECU
Method in brief: as §1

FAB9 = test system: FAB9
Method in brief: as §1

GB4 = test system: GB4
Method in brief: as §1

HB3 = test system: HB3
Method in brief: as §1

ICS = test system: ICS
Method in brief: as §1

JCK = test system: JCK
Method in brief: as §1

N140 = test system: N140
Method in brief: as §1

P93_24 = test system: P93_24
Method in brief: as §1

P94_40 = test system: P94_40
Method in brief: as §1

Measured: Potency

CCCCCCCCCCCC(=O)N(CCO)CCO
inactive: all assays above

CCCC(=O)O
inactive: all assays above

NC(=O)Oc1ccc(Cc2ccccc2)cc1
inactive: all assays above

O=P(O)(O)OP(=O)(O)OP(=O)(O)O
inactive: all assays above

CC(=O)Oc1cccc(C(=O)O)c1OC(C)=O
inactive: all assays above

O=C(O)/C=C/c1ccccc1
inactive: all assays above

CCN(CC)C(=O)c1cccnc1
inactive: all assays above

O=C1c2ccccc2C(=O)C1c1ccc(F)cc1
inactive: all assays above

CN1C(=O)C[C@@H](C(=O)N[C@@H](Cc2cnc[nH]2)C(=O)N2CCC[C@H]2C(N)=O)NC1=O
inactive: all assays above

F[Si-2](F)(F)(F)(F)F
inactive: all assays above

Nc1ncnc2c1ncn2CCOCP(=O)(O)O
inactive: all assays above

OC[C@H]1O[C@@](CO)(O[C@H]2O[C@H](CO)[C@@H](O)[C@H](O)[C@H]2O)[C@@H](O)[C@@H]1O
inactive: all assays above

CC(C)[C@@H](N)C(=O)O
inactive: all assays above

CC(C)(C)CC(C)(C)c1cc(Cc2cc(C(C)(C)CC(C)(C)C)cc(-n3nc4ccccc4n3)c2O)c(O)c(-n2nc3ccccc3n2)c1
inactive: all assays above

CN1CCC(OC(=O)C(Oc2ccc(Cl)cc2)Oc2ccc(Cl)cc2)CC1
inactive: all assays above

O=C(O)C1=C(CSc2nnnn2CS(=O)(=O)O)CS[C@@H]2[C@H](NC(=O)[C@H](O)c3ccccc3)C(=O)N12
inactive: all assays above

C=CCCCCCCCCC(=O)OC
inactive: all assays above

O=C(O)COc1ccccc1/C=N/NC(=O)c1ccncc1
inactive: all assays above

FC(F)(F)C(F)(F)C(F)(F)C(F)(F)C(F)(F)C(F)(F)F
inactive: all assays above

COc1ccc(/C=N/NC(=O)c2ccncc2)c(C(=O)O)c1OC
inactive: all assays above

O=S(=O)(O)CC(S)CS (stereo not given)
inactive: all assays above

COC(=O)C(CN)c1c[nH]c2ccc(OC)cc12 (stereo not given)
inactive: all assays above

CC12CCC(C1)C(C)(C)C2=O (stereo not given)
inactive: all assays above

CCCCC(CC)COS(=O)(=O)O (stereo not given)
inactive: all assays above

CC1=CC(=O)NS(=O)(=O)O1
inactive: all assays above

NCC(O)CC(=O)O (stereo not given)
inactive: all assays above

CCOC(C)OCC
inactive: all assays above

COC(=O)CC[C@H](N)C(=O)O
inactive: all assays above

CC(=O)[C@H]1CC[C@H]2[C@@H]3C=CC4=CC(=O)CC[C@@]4(C)[C@H]3CC[C@]12C
inactive: all assays above
